Data from PubChem BioAssay (NCATS).
Inconclusive results are not listed. Calls of active or inactive are those of the source. Calls come from the whole dose curve; as a rule, active = well fitted curve in the direction sought with a large enough effect; inconclusive = small, poorly fitted or top-dose-only effect, or another doubt; inactive = no such curve, though single readings can be large; an effect the other way counts as inactive or inconclusive.

Tests used:
[1] = target: Rap guanine nucleotide exchange factor 3 (Homo sapiens) (UniProt O95398); assay: Confirmatory qHTS for antagonist of cAMP-regulated guanine nucleotide exchange factor 3 (EPAC1) (AID 1645880); conditions: EPAC1 Rap1B-BODIPY-GDP exchange, fluorescence; activity, negative = inhibition: at 115 µM (top of the series); note: nearly all actives have a fitted effect of over 55% in size; note: potency is the fitted concentration of half-maximal effect;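 for activity, negative = inhibition: plate controls were DMSO only for no effect and full effect of the ATA control for full effect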
In short: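 Nucleotide exchange uses 100 nM EPAC1, 250 nM RAP1B-BODIPY-GDP and 50 uM GDP, with compounds in a concentration-titration series. After 5 min at room temperature, fluorescence (480 nm ex/540 nm em) is read every 5 min for 30 min. Data are normalized to control ATA and DMSO.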

[2] = target: Rap guanine nucleotide exchange factor 3 (Homo sapiens) (UniProt O95398); assay: Confirmatory qHTS for agonist of cAMP-regulated guanine nucleotide exchange factor 3 (EPAC1) (AID 1645881); note: nearly all actives have a fitted effect of over 75% in size; note: potency is the fitted concentration of half-maximal effect;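 for activation: EPAC1 catalysed release of BODIPY-GDP from Rap1B seen as fluorescence loss; 100% = effect of cAMP agonist control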
[3] = target: Rap guanine nucleotide exchange factor 4 (Homo sapiens) (UniProt Q8WZA2); assay: Confirmatory qHTS for agonist of cAMP-regulated guanine nucleotide exchange factor 4 (EPAC2) (AID 1645884);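 note: nucleotide exchange releases bodipy-GDP from Rap1 and this lowers its fluorescence; nearly all actives have a fitted effect of over 65% in size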; note: potency is the fitted concentration of half-maximal effect; for activation: % is set by controls: 0 for no effect and ±100 for the full control effect
[4] = target: Rap guanine nucleotide exchange factor 3 (Homo sapiens) (UniProt O95398); assay: Counterscreen qHTS for antagonist of cAMP-regulated guanine nucleotide exchange factor 3 (EPAC1) (AID 1645888);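 note: fluorescence loss as bound BODIPY-GDP is released from Rap1B; % of control where 0% means no effect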
In short: (§1)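 Measured: fluorescence of BODIPY-GDP bound to Rap1B, which falls as exchange proceeds. Conditions include 50 uM competing GDP, 5 and 30 min reads, and a later cAMP challenge for antagonist detection.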

[5] = target: Rap guanine nucleotide exchange factor 3 (Homo sapiens) (UniProt O95398); assay: Counterscreen qHTS for agonist of cAMP-regulated guanine nucleotide exchange factor 3 (EPAC1) (AID 1645889); note: nearly all actives have a fitted effect of over 40% in size; note: potency is the fitted concentration of half-maximal effect; for activation: % of control where 0% means no effect
In short: as §1

[6] = target: Cytochrome P450 3A4 (Homo sapiens) (UniProt P08684); assay: qHTS Assay for Inhibitors and Substrates of Cytochrome P450 3A4 (AID 884); note: potency is the fitted concentration of half-maximal effect; nearly all actives have a fitted effect of over 50% in size
In short: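 20 nM human CYP3A4 with 25 uM Luciferin-PPXE (at KM) in 200 mM KPO4, preincubated 10 min with compound; NADPH regeneration started a 60 min RT reaction. Luciferin detected by luminescence, normalized to 57 uM ketoconazole as full inhibition.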

[7] = target: Cytochrome P450 3A4 (Homo sapiens) (UniProt P08684); assay: qHTS Assay for Activators of Cytochrome P450 3A4 (AID 885); note: nearly all actives have a fitted effect of over 65% in size
In short: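 Signal was normalized against complete inhibition by 57 uM ketoconazole. The reaction used 20nM CYP3A4 with 25uM Luciferin-PPXE, 10-min compound preincubation and a 60-min NADPH-supported step at RT.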

[8] = target: Tumor susceptibility gene 101 protein (Homo sapiens) (UniProt Q99816); assay: qHTS Assay for Iinhibitors of HIV-1 Budding by Blocking the Interaction of PTAP/TSG101: Hit Validation (AID 651600); note: potency is the fitted concentration of half-maximal effect; nearly all actives have a fitted effect of over 70% in size
In short: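 Displacement of a FITC-labeled PTAP-motif peptide (50 nM) from the Tsg101 binding domain (10 uM) was monitored by fluorescence polarization after a 20 min room-temperature incubation.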

[9] = qHTS for Inhibitors of Ubiquitin-specific Protease USP2a Using CHOP2 as the Reporter: K633 Counterscreen (AID 652168); note: % of control where 0% means no effect
In short: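 Cell-free interference counterscreen without USP2a: compounds pinned into enzyme-free buffer (20 mM Tris pH 8, 2 mM beta-mercaptoethanol, 0.05% Chaps), then DiUb K48-4IQF substrate added (100 nM stock); fluorescence read kinetically, Ex 525/Em 598.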

[10] = qHTS for Inhibitors of Ubiquitin-specific Protease USP2a Using CHOP2 as the Reporter: Cytotox Assay (AID 652170);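 note: plate controls were DMSO-treated cells for no effect and wells without cells for full effect; nearly all actives have a fitted effect of over 70% in size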
In short: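 HCT116 human colon cancer cells, 600 per well in DMEM with 10% FBS, exposed to compounds for 72 hr at 37 deg C. ATP measured by CellTiter-Glo luminescence, normalized to DMSO cells and no-cell background.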

[11] = target: Ubiquitin carboxyl-terminal hydrolase 2 (Homo sapiens) (UniProt O75604); assay: qHTS for Inhibitors of Ubiquitin-specific Protease USP2a Using CHOP2 as the Reporter: K484 Substrate (AID 652173); conditions: USP2 cleavage of DiUb K48 IQF substrate, fluorescence;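 note: cleavage of internally quenched K48 di-ubiquitin substrate measured as rising fluorescence over time; potency is the fitted concentration of half-maximal effect; nearly all actives have a fitted effect of over 70% in size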
In short: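 USP2 (dispensed at 5 nM) was pinned with compounds, then DiUb K48 internally quenched fluorescent substrate (dispensed at 100 nM) was added. The buffer was 20 mM Tris pH 8, 2 mM beta-mercaptoethanol and 0.05% CHAPS. Cleavage was read kinetically as rising fluorescence, Ex 525/Em 598.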

Sequence of Rap guanine nucleotide exchange factor 3 (Homo sapiens) (O95398 whole entry, looked up): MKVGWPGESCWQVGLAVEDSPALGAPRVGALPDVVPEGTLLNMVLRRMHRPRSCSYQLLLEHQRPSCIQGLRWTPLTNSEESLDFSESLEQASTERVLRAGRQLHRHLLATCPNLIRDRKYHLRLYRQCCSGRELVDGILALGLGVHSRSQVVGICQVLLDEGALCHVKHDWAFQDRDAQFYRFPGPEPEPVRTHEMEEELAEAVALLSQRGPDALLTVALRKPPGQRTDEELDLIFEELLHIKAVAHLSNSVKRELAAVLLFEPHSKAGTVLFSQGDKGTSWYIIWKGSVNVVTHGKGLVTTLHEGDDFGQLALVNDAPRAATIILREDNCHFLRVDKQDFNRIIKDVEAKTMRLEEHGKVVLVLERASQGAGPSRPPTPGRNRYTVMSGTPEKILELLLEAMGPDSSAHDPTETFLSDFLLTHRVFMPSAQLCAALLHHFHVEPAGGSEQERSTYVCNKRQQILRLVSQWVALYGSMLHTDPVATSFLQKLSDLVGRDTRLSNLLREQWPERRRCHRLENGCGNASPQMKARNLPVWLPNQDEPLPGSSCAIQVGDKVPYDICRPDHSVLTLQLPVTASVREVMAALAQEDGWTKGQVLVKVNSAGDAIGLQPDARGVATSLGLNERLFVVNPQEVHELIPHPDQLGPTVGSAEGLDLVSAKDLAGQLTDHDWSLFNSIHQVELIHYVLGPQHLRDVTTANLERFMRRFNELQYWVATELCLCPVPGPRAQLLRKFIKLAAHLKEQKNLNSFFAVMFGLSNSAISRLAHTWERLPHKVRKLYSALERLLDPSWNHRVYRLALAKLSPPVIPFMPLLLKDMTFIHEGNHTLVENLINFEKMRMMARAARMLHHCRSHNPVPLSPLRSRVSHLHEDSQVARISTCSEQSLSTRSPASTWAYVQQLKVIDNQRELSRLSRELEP
Sequence of Rap guanine nucleotide exchange factor 4 (Homo sapiens) (Q8WZA2 whole entry, looked up): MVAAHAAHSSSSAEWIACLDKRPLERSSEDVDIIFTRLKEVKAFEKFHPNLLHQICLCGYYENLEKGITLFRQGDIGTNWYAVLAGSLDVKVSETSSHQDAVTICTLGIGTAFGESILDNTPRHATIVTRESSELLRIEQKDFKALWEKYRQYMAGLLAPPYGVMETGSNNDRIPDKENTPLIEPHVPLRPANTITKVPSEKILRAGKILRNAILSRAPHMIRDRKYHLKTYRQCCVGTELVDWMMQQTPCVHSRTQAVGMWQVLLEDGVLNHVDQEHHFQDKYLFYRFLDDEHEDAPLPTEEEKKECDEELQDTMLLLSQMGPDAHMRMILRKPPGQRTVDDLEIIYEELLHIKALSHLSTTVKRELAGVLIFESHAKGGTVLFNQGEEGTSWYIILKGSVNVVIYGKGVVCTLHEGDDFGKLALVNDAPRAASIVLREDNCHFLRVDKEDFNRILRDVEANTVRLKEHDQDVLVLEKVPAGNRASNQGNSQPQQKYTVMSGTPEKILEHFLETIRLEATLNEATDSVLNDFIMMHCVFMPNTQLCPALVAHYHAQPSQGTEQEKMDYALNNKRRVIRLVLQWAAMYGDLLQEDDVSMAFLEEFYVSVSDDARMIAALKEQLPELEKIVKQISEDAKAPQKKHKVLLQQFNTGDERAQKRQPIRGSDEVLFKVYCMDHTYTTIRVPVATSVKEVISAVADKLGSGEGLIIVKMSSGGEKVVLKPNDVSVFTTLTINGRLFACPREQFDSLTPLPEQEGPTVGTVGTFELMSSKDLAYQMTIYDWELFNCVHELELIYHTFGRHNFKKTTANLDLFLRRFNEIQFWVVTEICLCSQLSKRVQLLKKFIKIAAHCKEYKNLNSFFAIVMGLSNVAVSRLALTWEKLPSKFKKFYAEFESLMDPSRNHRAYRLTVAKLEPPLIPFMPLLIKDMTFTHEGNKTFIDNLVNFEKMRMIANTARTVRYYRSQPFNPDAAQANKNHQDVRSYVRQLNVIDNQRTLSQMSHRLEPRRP
Sequence of Cytochrome P450 3A4 (Homo sapiens) (P08684 whole entry, looked up): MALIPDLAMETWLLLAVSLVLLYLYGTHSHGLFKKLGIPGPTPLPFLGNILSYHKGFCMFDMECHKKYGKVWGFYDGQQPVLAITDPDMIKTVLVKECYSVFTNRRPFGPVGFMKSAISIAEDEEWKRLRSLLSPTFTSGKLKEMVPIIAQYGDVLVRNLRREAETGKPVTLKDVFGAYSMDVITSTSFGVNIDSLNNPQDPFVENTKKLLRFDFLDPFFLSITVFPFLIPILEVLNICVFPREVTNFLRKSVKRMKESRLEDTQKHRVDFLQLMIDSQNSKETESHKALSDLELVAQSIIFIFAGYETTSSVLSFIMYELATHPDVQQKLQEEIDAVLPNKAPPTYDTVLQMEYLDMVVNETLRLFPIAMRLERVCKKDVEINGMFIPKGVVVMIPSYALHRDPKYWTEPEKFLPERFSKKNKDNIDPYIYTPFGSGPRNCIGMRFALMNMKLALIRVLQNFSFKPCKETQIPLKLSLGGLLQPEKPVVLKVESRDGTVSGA
Sequence of Tumor susceptibility gene 101 protein (Homo sapiens) (Q99816 whole entry, looked up, the tested form may be a part): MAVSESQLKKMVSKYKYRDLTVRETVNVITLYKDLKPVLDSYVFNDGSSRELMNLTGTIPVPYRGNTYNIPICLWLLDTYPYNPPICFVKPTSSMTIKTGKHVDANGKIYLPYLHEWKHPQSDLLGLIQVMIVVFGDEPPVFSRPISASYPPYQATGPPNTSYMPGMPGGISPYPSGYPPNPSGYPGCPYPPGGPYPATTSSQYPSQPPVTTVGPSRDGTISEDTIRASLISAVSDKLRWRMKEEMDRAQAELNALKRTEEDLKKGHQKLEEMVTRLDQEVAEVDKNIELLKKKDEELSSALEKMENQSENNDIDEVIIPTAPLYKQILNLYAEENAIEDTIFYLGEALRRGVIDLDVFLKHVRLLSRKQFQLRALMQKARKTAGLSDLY
Sequence of Ubiquitin carboxyl-terminal hydrolase 2 (Homo sapiens) (O75604 whole entry, looked up): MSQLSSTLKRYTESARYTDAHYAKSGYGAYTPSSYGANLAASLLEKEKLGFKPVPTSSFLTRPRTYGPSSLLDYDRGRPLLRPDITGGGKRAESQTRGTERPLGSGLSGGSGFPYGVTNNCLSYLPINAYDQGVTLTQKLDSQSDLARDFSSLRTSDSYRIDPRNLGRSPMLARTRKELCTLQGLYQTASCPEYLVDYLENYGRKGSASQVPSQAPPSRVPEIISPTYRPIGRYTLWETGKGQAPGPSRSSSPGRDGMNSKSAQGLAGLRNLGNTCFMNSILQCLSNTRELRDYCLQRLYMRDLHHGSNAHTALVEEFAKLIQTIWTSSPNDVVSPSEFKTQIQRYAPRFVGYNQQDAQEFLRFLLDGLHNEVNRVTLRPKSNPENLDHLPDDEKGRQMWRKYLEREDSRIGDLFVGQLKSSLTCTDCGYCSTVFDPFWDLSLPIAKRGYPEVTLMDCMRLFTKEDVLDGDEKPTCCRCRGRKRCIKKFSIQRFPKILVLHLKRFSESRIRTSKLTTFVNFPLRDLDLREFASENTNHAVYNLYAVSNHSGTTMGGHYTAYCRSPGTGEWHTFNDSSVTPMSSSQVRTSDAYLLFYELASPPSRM

Cc1ccc(N2CC(c3nc4ccccc4[nH]3)CC2=O)c(C)c1 (stereo not drawn)
inactive: Potency [1] | Potency [2] | Potency [3] | Potency [4] | Potency [5]

O=S(=O)(Nc1ccc(C(O)(C(F)(F)F)C(F)(F)F)cc1)c1ccc(Cl)c2nonc12
inactive: Potency [2] | Potency [3] | Potency [4] | Potency [5]
active: Potency [1] 42.6 µM

Cc1onc(-c2c(Cl)cccc2Cl)c1C(=O)c1ccc(F)cc1
inactive: Potency [1] | Potency [2] | Potency [3] | Potency [4] | Potency [5]

COc1cc2c(cc1OC)C(COc1ccc(F)cc1)N(C(C)=O)CC2 (stereo not drawn)
inactive: Potency [1] | Potency [2] | Potency [3] | Potency [4] | Potency [5]

Cc1ccc(N(C(=O)c2ccccc2Cl)C2=NC(C)CS2)c(C)c1 (stereo not drawn)
inactive: Potency [1] | Potency [2] | activation [3] 5.24% [at 17.1 µM, percent relative to cAMP agonist control] | activity change, negative = inhibition [4] -24.5% [at 30.8 µM] | activation [5] 26.9% [at 30.8 µM]

Cc1cc(C)c(S(=O)(=O)N2CCCC2)c(C)c1
inactive: Potency [1] | Potency [2] | Potency [3] | Potency [4] | Potency [5]

Cc1cc(C)c(S(=O)(=O)c2ccccc2C)c(SCC(C)C)n1
inactive: Potency [1] | Potency [2] | activation [3] 10.6% [at 17.1 µM, percent relative to cAMP agonist control] | activity change, negative = inhibition [4] -9.64% [at 30.8 µM] | activation [5] -2.44% [at 30.8 µM]

Cn1c(=O)c2c(nc(NCCc3ccccc3)n2CC(=O)NCCc2ccccc2)n(C)c1=O
inactive: Potency [1] | Potency [2] | Potency [3] | Potency [4] | Potency [5]

O=C(c1ccc(CN2CCc3ccccc3C2)cc1)N1CCCCC1
inactive: Potency [1] | Potency [2] | Potency [3] | Potency [4] | Potency [5]

Cc1ccc2oc(C(=O)N(Cc3ccc(N(C)C)cc3)CC3CCCO3)c(C)c2c1 (stereo not drawn)
inactive: Potency [1] | Potency [2] | Potency [3] | Potency [4] | Potency [5]

CC(=O)c1cc(C#N)c(N(C)Cc2ccccc2)nc1C
inactive: Potency [1] | Potency [2] | activation [3] 0.456% [at 17.1 µM, percent relative to cAMP agonist control] | activity change, negative = inhibition [4] -7.5% [at 30.8 µM] | activation [5] 0.131% [at 30.8 µM]

CCC(CC)NC(=O)c1ccccc1Oc1ccccc1
inactive: Potency [1] | Potency [2] | activation [3] 3.85% [at 17.1 µM, percent relative to cAMP agonist control] | activity change, negative = inhibition [4] 6.83% [at 30.8 µM] | activation [5] 13.2% [at 30.8 µM]

CCN(CC(=O)Nc1c(F)cccc1F)C(=O)/C=C/c1ccc2ccccc2n1
active: Potency [1] 8.49 µM
inactive: Potency [2] | Potency [3] | Potency [4] | Potency [5]

O=C(c1ccco1)N(Cc1ccccc1)c1cccc([N+](=O)[O-])c1
inactive: Potency [1] | Potency [2] | Potency [3] | Potency [4] | Potency [5]

Cc1ccc2c(c1)C(=O)CC(c1ccccc1)S2 (stereo not drawn)
inactive: Potency [1] | Potency [2] | activation [3] -3.98% [at 17.1 µM, percent relative to cAMP agonist control] | activity change, negative = inhibition [4] -21.7% [at 30.8 µM] | activation [5] 6.35% [at 30.8 µM]

CC(C)Cn1c(N)c(C(=O)COC(=O)c2cc(-c3ccco3)nc3ccccc23)c(=O)n(C)c1=O
inactive: outcome [7] | Potency [2] | Potency [3] | Potency [4] | Potency [5]
active: Potency [6] 15.8 µM | Potency [1] 30.1 µM

O=C(NN1C(=O)/C(=C/c2ccc(O)c([N+](=O)[O-])c2)SC1=S)c1ccccc1Cl
active: Potency [1] 84.9 µM
inactive: Potency [2] | Potency [3] | Potency [4] | Potency [5]

COc1ccc(-c2csc3ncn(-c4ccc(C)cc4)c(=O)c23)cc1OC
inactive: Potency [1] | Potency [2] | Potency [3] | Potency [4] | Potency [5]

CCOC(=O)/C(C#N)=C\c1ccc(N2CCN(C/C=C/c3ccccc3)CC2)cc1
active: Potency [8] 20.6 µM | Potency [2] 79.4 µM | Potency [3] 100 µM
inactive: Potency [1] | Potency [4]

Cc1cc(NS(=O)(=O)c2ccc(Nc3nc(-c4ccc(C)c(C)c4)cs3)cc2)no1
inactive: outcome [9] | outcome [10] | Potency [2] | Potency [3] | Potency [4]
active: Potency [11] 27.3 µM | Potency [1] 75.7 µM

C[C@@H]1CN([C@@H](C)CO)C(=O)Cc2cc(NC(=O)C3CCCCC3)ccc2O[C@H]1CN(C)S(=O)(=O)c1ccccc1
inactive: Potency [1] | Potency [2] | Potency [3] | Potency [5]

Cc1ccc([C@H]2C(C(=O)O)=CC[C@@H](c3ccc(C(C)C)cc3)N2S(=O)(=O)c2ccc(C)cc2)cc1
inactive: Potency [2] | Potency [3] | Potency [4] | Potency [5]
active: Potency [1] 75.7 µM

CC1CCN(c2ccc3c(c2)S(=O)(=O)c2cccc(C(=O)NC4CCCCC4)c2C3=O)CC1
inactive: Potency [1] | Potency [4]
active: Potency [2] 89.1 µM | Potency [3] 100 µM | Potency [5] 50.1 µM

C#CCOc1nc(C)cc(C)c1S(=O)(=O)c1ccccc1C
inactive: Potency [1] | Potency [2] | activation [3] -13.7% [at 17.1 µM, percent relative to cAMP agonist control] | activity change, negative = inhibition [4] -7.83% [at 30.8 µM] | activation [5] -3.33% [at 30.8 µM]
